The record followed here is the supplement of paper PMC8728848.

The entries come from a sample that favours the strongest signals as a whole.

Test in all cases: glycan array binding signal (z-score within array); higher = stronger binding
Conditions in all cases: glycan notation: IUPAC condensed, linker removed

For test [1], the target named is GlcNAc(b1-3)Gal(b1-4)GlcNAc(b1-3)Gal(b1-4)GlcNAc(b1-2)[GlcNAc(b1-3)Gal(b1-4)GlcNAc(b1-3)Gal(b1-4)GlcNAc(b1-6)]Man(a1-6)[GlcNAc(b1-3)Gal(b1-4)GlcNAc(b1-3)Gal(b1-4)GlcNAc(b1-2)Man(a1-3)]Man(b1-4)GlcNAc(b1-4)[Fuc(a1-6)]GlcNAc. In outline: (§1)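 The Consortium for Functional Glycomics database supplied 3228 glycan arrays, of which those lacking an available protein sequence were dropped. The binding signal, a within-array Z-score, was averaged across arrays of the same protein sequence and across linkers. Negative scores can be read as non-binding.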

Test [2] addresses GlcNAc(b1-3)Gal(b1-4)GlcNAc(b1-3)Gal(b1-4)GlcNAc(b1-3)Gal(b1-4)GlcNAc(b1-2)[GlcNAc(b1-3)Gal(b1-4)GlcNAc(b1-3)Gal(b1-4)GlcNAc(b1-3)Gal(b1-4)GlcNAc(b1-6)]Man(a1-6)[GlcNAc(b1-3)Gal(b1-4)GlcNAc(b1-3)Gal(b1-4)GlcNAc(b1-3)Gal(b1-4)GlcNAc(b1-2)Man(a1-3)]Man(b1-4)GlcNAc(b1-4)[Fuc(a1-6)]GlcNAc. Summed up:
as §1

For test [3], the target named is GlcNAc(b1-3)Gal(b1-4)GlcNAc(b1-6)[Gal(b1-3)]GalNAc. Summed up: as §1
The target in test [4] is GlcNAc(b1-3)[GlcNAc(b1-4)][GlcNAc(b1-6)]GlcNAc. Summed up: as §1
In test [5] the target is GlcNAc(b1-4)Gal(b1-4)GlcNAc. Summed up: as §1
The next test deals with Kdn(a2-6)Gal(b1-4)GlcNAc. Summed up:
as §1

Test [6] has as its target Man(a1-2)Man(a1-3)[Man(a1-2)Man(a1-6)]Man(a1-6)[Man(a1-2)Man(a1-2)Man(a1-3)]Man(b1-4)GlcNAc(b1-4)GlcNAc. Summed up:
as §1

Test [7] concerns the target Man(a1-2)Man(a1-6)[Man(a1-3)]Man(a1-6)[Man(a1-2)Man(a1-2)Man(a1-3)]Man(b1-4)GlcNAc(b1-4)GlcNAc. Summed up: as §1
For test [8], the target named is Man(a1-3)[Man(a1-6)]Man(a1-6)[Man(a1-3)]Man. Summed up:
as §1

Test [9] has as its target Neu5Ac(a2-3)Gal(b1-3)GlcNAc(b1-3)Gal(b1-4)GlcNAc. Summed up: as §1
Test [10] deals with Neu5Ac(a2-3)Gal(b1-4)GlcNAc(b1-3)Gal. Summed up:
as §1

Test [11] addresses Neu5Ac(a2-3)Gal(b1-4)GlcNAc(b1-3)Gal(b1-4)GlcNAc(b1-6)[Gal(b1-3)]GalNAc. In outline:
as §1

In test [12] the target is Neu5Ac(a2-3)Gal(b1-4)[Fuc(a1-3)]GlcNAc(b1-3)GalNAc. Summed up: as §1
For test [13], the target named is Neu5Ac(a2-3)Gal(b1-4)[Fuc(a1-3)]GlcNAc(b1-6)[Gal(b1-3)]GalNAc. Summed up: as §1
The next test deals with Neu5Ac(a2-6)Gal(b1-4)Glc. In outline:
as §1

Test [14] deals with Neu5Ac(a2-6)Gal(b1-4)GlcNAc(b1-2)Man(a1-3)[Neu5Ac(a2-3)Gal(b1-4)GlcNAc(b1-2)Man(a1-6)]Man(b1-4)GlcNAc(b1-4)GlcNAc. Summed up:
as §1

The target of test [15] is Neu5Ac(a2-6)Gal(b1-4)GlcNAc(b1-3)Gal(b1-4)GlcNAc(b1-3)[Neu5Ac(a2-6)Gal(b1-4)GlcNAc(b1-3)Gal(b1-4)GlcNAc(b1-6)]GalNAc. Summed up: as §1
The target in test [16] is Neu5Gc(a2-3)Gal(b1-4)GlcNAc(b1-3)Gal(b1-4)GlcNAc(b1-2)Man(a1-3)[Neu5Gc(a2-3)Gal(b1-4)GlcNAc(b1-3)Gal(b1-4)GlcNAc(b1-2)Man(a1-6)]Man(b1-4)GlcNAc(b1-4)GlcNAc. Summed up: as §1

B1: BT4246 (Bacteroides thetaiotaomicron), Q89ZX5 (protein)
chain: MGSSHHHHHHENLYFQGHMASDYLDVVPPEQPNIDDAMSSPTRALGFLYSCYGGVSTDLPSAYLGEINSTTDEYVLPYSWNTDGYWGAYAFNTASSTNQDWLWGTTYQYIGQCYLFLQKLENAGSDIASDAEKEQWRAECQFLVAYYHFATLRRYGPIPITDSYIPMDTPTSEYNGRFHFDYCVDWIANQLDEAAKVLPANRTVTNEWGRATSTIAKAVKARLLLYAASPLWNGSFPYPNWQNENFETPGYGKALVSNTYDKSKWERALAACQEALTLATTSGDRELYDDDEYYSRQSLNLPFVPGVADVEDNKEFLKNVMKMRYAVSTRESEGNKEIIWGLSNQFDFYSRYPLRILKKSDGTWHAGYSGVSPTLYTFEHFYTANGKLPEKDLDFTPSSEWFESAGISSREDIIKLNVGREPRFYAWMAFDGGDYGTKFAAGSPLKLEMRNSEMHGYNPSLFNRDHSVTGFLTQKFVDPVTEFYTAGGSTSGTSAPTILFRLAELYLNVAECHAALGNTQEAIDALNPVRERAGIPKLTLADITNNMTIKDWVHNERFVELWNEGHRFFDVRRWAEGAKYFGANKREGLNAEVQSPTFEEFNKRTTVDAPYVWENRMYLNPVFYNEVYKNPQMVQAPGY
On to B1, for which the “glycan array binding signal (z-score)” value in [1] was 1.52; in [2] it was 0.637; in test [3], -0.339; in [4], -0.635; in test [5], -0.482; with Kdn(a2-6)Gal(b1-4)GlcNAc, 1.42. Further, the “glycan array binding signal (z-score)” value in [6] was -0.169; in [7], 1.59; in test [8] it was 3.62; in test [9] it was 1.07; in test [10] it was -0.929; in [11] it was 0.439. The “glycan array binding signal (z-score)” value in test [12] is 4.68; in test [13], 2.47; in the test with Neu5Ac(a2-6)Gal(b1-4)Glc, -0.168; in [14], -0.62; in [15], 3.02; in test [16], 2.77.
